Measured values from PubChem BioAssay (NCI).
This is part of a sample that, as a whole, favours compounds with a hit. Of some 79,000 tested, about 15% had one in any assay. Unmarked numbers belong to inactive results. The source made the active and inactive calls. Cut-off read from the data, not from the text of the source: active = growth inhibition above about 70%; inactive = the rest.

Columns and labels:
[1] = NCI Yeast Anticancer Drug Screen. Data for the rad50 strain (AID 155);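 note: 0% = growth of vehicle-only cultures of the same strain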; conditions: S. cerevisiae rad50 strain growth inhibition, stronger effect = higher value
Summary of the method: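 Inhibition values express reduced yeast growth in compound-treated cultures relative to vehicle-treated controls.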

[2] = NCI Yeast Anticancer Drug Screen. Data for the mec2-1 strain (AID 157); conditions: S. cerevisiae mec2-1 strain, stronger effect = higher value
Summary of the method: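 Cells of the genetically defined mec2-1 yeast strain are incubated with test compound. Inhibition of growth is calculated against vehicle-treated controls.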

[3] = NCI Yeast Anticancer Drug Screen. Data for the sgs1 mgt1 strain (AID 161);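 note: 0% = growth of cultures given vehicle only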; conditions: S. cerevisiae sgs1 mgt1 strain, stronger effect = higher value
Summary of the method: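 Read-out: growth inhibition vs vehicle controls. Cells: mutant yeast strain deficient in DNA damage repair.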

[4] = NCI Yeast Anticancer Drug Screen. Data for the cln2 rad14 strain (AID 165);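 note: 0% = growth equal to vehicle treated cultures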; conditions: S. cerevisiae cln2 rad14 strain, stronger effect = higher value
Summary of the method: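 The screen exposed genetically defined yeast (cln2 rad14) to test compounds and scored growth inhibition relative to vehicle-treated controls.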

[5] = NCI Yeast Anticancer Drug Screen. Data for the bub3 strain (AID 167); conditions: S. cerevisiae bub3 mutant strain, stronger effect = higher value
Summary of the method: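 Steps: expose the mutant yeast strain to compound; grow alongside vehicle-treated cultures; measure growth; express inhibition against the vehicle cultures.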

[6] = NCI Yeast Anticancer Drug Screen. Data for the mlh1 rad18 strain (AID 175); conditions: S. cerevisiae mlh1 rad18 strain growth inhibition, stronger effect = higher value
Summary of the method: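 Compound-treated yeast growth, normalised to vehicle controls. Strain bears defined DNA repair mutations.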

[7] = at 5.0 µM (retest, dose inferred, filed as 0.5)
[8] = at 50.0 µM (retest, dose inferred, filed as 5.0)

| SMILES | growth inhibition [1, 7] [%] | growth inhibition [1, 8] | growth inhibition ([1]; at 50.0 µM) | growth inhibition [2, 7] [%] | growth inhibition [2, 8] | growth inhibition ([2]; at 50.0 µM) | growth inhibition [3, 7] [%] | growth inhibition [3, 8] | growth inhibition ([3]; at 50.0 µM) | growth inhibition [4, 7] [%] | growth inhibition [4, 8] | growth inhibition ([4]; at 50.0 µM) | growth inhibition [5, 7] [%] | growth inhibition [5, 8] | growth inhibition ([5]; at 50.0 µM) | growth inhibition [6, 7] [%] | growth inhibition [6, 8] | growth inhibition ([6]; at 50.0 µM) |
| --- | --- | --- | --- | --- | --- | --- | --- | --- | --- | --- | --- | --- | --- | --- | --- | --- | --- | --- |
| CCC(C)(C)C(=O)OCC(=O)c1ccc(-c2ccccc2)cc1 | -15 | -17% | -5.8% | 5 | -4% | 8.25% | 2 | -3% | -7.4% | 33 | -57% | -3.35% | 29 | 25% | 62.2% | -11 | -4% | 12.8% |
| CC(C)SC(=S)Nc1cc(C(F)(F)F)ccc1Cl | -2 | 99% (active) | 99.5% (active) | 2 | 98% (active) | 99.7% (active) | 0 | 100% (active) | 99.6% (active) | -15 | 98% (active) | 99.4% (active) | 2 | 91% (active) | 99.5% (active) | 0 | 97% (active) | 99.5% (active) |
| CC(=O)OC1=CC(n2cc(F)c(=O)[nH]c2=O)OC(C)C1=O (stereo not given) | 23 | 58% | 69.7% | 13 | 85% (active) | 88.4% (active) | 24 | 64% | 86.5% (active) | 19 | 4% | 37.5% | 15 | -13% | 62.1% | 20 | 57% | 51.7% |
| O=C(OCc1ccccc1)N(CCCCN(CCCNCc1ccccc1)C(=O)OCc1ccccc1)CCCNCc1ccccc1 | 11 | 99% (active) | 90.3% (active) | 22 | 100% (active) | 93.2% (active) | 10 | 100% (active) | 91.7% (active) | 3 | 99% (active) | 90% (active) | 29 | 99% (active) | 91.8% (active) | 28 | 99% (active) | 91.2% (active) |
| O=C(/C=C\C(=O)Nc1cccc(N(Cc2ccccc2)Cc2ccccc2)c1)Nc1cccc(N(Cc2ccccc2)Cc2ccccc2)c1 | -5 | 2% | 61.5% | -10 | -1% | 87.2% (active) | 0 | 5% | 85.5% (active) | 4 | 13% | 67% | -2 | 3% | 46.2% | -3 | 3% | 82% (active) |
| C[C@H](CCC1=NCCN1)[C@H]1CC[C@H]2[C@@H]3[C@H](O)C[C@@H]4C[C@H](O)CC[C@]4(C)[C@H]3CC[C@]12C | -19 | 99% (active) | 91.5% (active) | -2 | 100% (active) | 93% (active) | 3 | 100% (active) | 91.7% (active) | -6 | 99% (active) | 91% (active) | 0 | 99% (active) | 91.6% (active) | 4 | 99% (active) | 91% (active) |
| Cc1ccc(O)c(C(C)c2ccccc2)c1 (stereo not given) | 6 | 97% (active) | 99.2% (active) | -20 | 99% (active) | 99.6% (active) | -3 | 97% (active) | 98.8% (active) | -8 | 96% (active) | 98.8% (active) | 21 | 98% (active) | 98.8% (active) | 2 | 98% (active) | 99.1% (active) |
| CC1=C/C(=C\C=C2/N(C)c3c(C)cccc3C2(C)C)C(=O)c2ncccc21 | 28 | 98% (active) | 94.2% (active) | 28 | 99% (active) | 29.7% | 19 | 98% (active) | 70.8% (active) | 9 | 98% (active) | 24.6% | 49 | 98% (active) | 64.6% | 45 | 98% (active) | 63.2% |
| COc1cc(OC)cc(C2SCC(=O)N2c2nncs2)c1 (stereo not given) | 2 | 2% | 20.2% | -5 | -3% | 97% (active) | 0 | 2% | 55.5% | -2 | 2% | 98.8% (active) | 1 | 13% | 98.6% (active) | 0 | 4% | 96.8% (active) |
| CN1c2ccccc2S(=O)(=O)n2c(CCc3ccccc3)nnc21 | 1 | 10% | 14.3% | 5 | 13% | -3% | 10 | 10% | -6.9% | 17 | 14% | 9.85% | 9 | 15% | -10.7% | 10 | 17% | 32.5% |
